Among the data in ChEMBL document CHEMBL4513216, “Probing the Open Global Health Chemical Diversity Library for Multistage-Active Starting Points for Next-Generation Antimalarials” (ACS Infect Dis, 2020) are INHIBITION values, retold here.

Screen size: about 69,000 compounds; about 8,600 (12%) showed an effect of 50% or more. Only a selection was taken, and strong results are over-represented in it overall.

The test system of this assay is Plasmodium berghei. In words: Screen against P. berghei liver stage (PbLuc), transformed with Luciferase, at 10uM. The format is functional, HepG2. The following applies: tested at 10 uM.
With `Cc1ccccc1C(=O)CN1C(=O)c2ccccc2CS1(=O)=O`, the INHIBITION was 10.1%.
With `CC1CN(C)CCN1Cc1cccc(C(=O)NCc2ccco2)c1` (stereo unspecified), the INHIBITION was -5.9%.
Next, `Cc1ncnc2c1CCN(C(=O)Cc1cccc(F)c1)CC2`: 36.4%; `CSc1ccc(C(=O)C2CCCN(C(=O)CCCn3cncn3)C2)cc1` (stereo unspecified): 22.2%; `COc1cccc(-c2n[nH]cc2CNC2CCN(C3CC3)CC2)c1`: 3.46%.
In the case of `CC(C(=O)N1CCCCCC1)N1CCN(Cc2nccn2C)CC1` (stereo unspecified), the INHIBITION was 37.4%.
With `CC(=O)N1CCC(C(=O)NCc2ncc(-c3ccccc3)o2)CC1`, the INHIBITION came to 83.2%.
On to `CS(=O)(=O)Cc1ccc(C(=O)N2CCCC(n3cncn3)C2)o1` (stereo unspecified), for which the INHIBITION was found to be 25.8%.
Next, `CN(C)[C@H]1C[C@@H](Cc2cc(CO)on2)C1(C)C`: -17.1%; `CN(C)CC(=O)N1CCc2sc(C(=O)NCC3CC3)cc21`: -17.1%.
Next, `Cc1ccccc1N1CCCN(c2ccncn2)CC1`: 80.7%; `COc1ccccc1C1(CNc2nnc(C)c(C)c2C#N)CCCC1`: 97.1%; `CC(C)CS(=O)(=O)NC(=O)c1ccc2c(c1)ncn2C`: -57.9%.
`Cc1ccccc1C(=O)N1C[C@@H]2COC[C@]2(COCc2cccnc2)C1`: the INHIBITION is given as 1.9%.
In the case of `CS(=O)(=O)N1CCO[C@@H]2CN(Cc3ccncc3)C[C@@H]2C1` it was 18.5%; in that of `CCCSc1ncccc1C(=O)NCc1ccc(S(N)(=O)=O)cc1`, -7.29%; in that of `CCC(O)CN1CCN(C(=O)c2sccc2C(C)C)CC1` (stereo unspecified), 23.4%.
On to `COCC1c2c(cnn2C)CCN1Cc1ccco1` (stereo unspecified), for which the INHIBITION is listed as 35.8%.
Next, `CN(C)CCN(Cc1ccsc1)C(=O)C1=NNC(=O)CC1`: 49%.
As for `O=C(NCC(O)c1ccccc1)Nc1cccs1` (stereo unspecified), the INHIBITION is on record as -39.3%.
Regarding `CCCN1CCN(c2nc(N)nc3c2nc(C)n3C)CC1`, the INHIBITION is given as 13.1%.
Take `NC(=O)C1CCN(c2nc3nccc(-c4cccnc4)c3c(=O)[nH]2)CC1`: the INHIBITION was found to be 47.4%.
In the case of `CN1CCN(C)C2(CCN(Cc3ccsc3)CC2)C1=O` it was 5.04%.
For `CC(=O)NCc1nccnc1C1CCN(C(=O)c2cc[nH]n2)CC1`, the INHIBITION was -19.7%.
As to `O=S(=O)(c1cccc(F)c1)N1CCCCC1c1ccn[nH]1` (stereo unspecified), the INHIBITION was found to be 27.8%.
Turning to `CCc1nc(N)nc(N(C)Cc2nncn2CCOC)c1C`, the INHIBITION was 73.5%.
Next, `CC1c2ncc(CNC(=O)C3CC3)n2CCN1Cc1ccccn1` (stereo unspecified): -88.3%; `CS(=O)(=O)N1CCO[C@H]2[C@@H](Oc3ncccc3F)CC[C@@H]21`: 32.2%.
Next, `O=C(CN1CCCC(c2ccn[nH]2)C1)N1CCCc2ccccc21` (stereo unspecified): 21.8%; `CN(CC1CCCCO1)S(=O)(=O)c1cccc(C(=O)N2CCOCC2)c1` (stereo unspecified): 1.19%; `COCCn1ccc2c(NC(=O)c3n[nH]c4c3CCC4)cccc21`: 9.57%.
Next, `CN1CCCN(C(=O)c2cc(-c3cc[nH]n3)n3ccccc23)CC1`: 47.5%; `CC(Cn1ccnc1)NC(=O)NCc1cccnc1OC1CCCC1` (stereo unspecified): 17.4%.
`CN(C)Cc1cccc(-c2cccnc2C(=O)NCc2ccco2)c1`: the INHIBITION stood at 2.7%.
With `CCn1c(C)nc2cc(NC(=O)CC3CCCCO3)ccc21` (stereo unspecified), the INHIBITION was determined as 27.5375%.
Take `CNC(=O)C1CN(Cc2cc(C)on2)CCN(C2CCOCC2)C1` (stereo unspecified): the INHIBITION is given as -3.94%.
As to `CC(C)C[C@H](NC(=O)N1CCC(Cc2ccccc2)CC1)C(=O)O`, the INHIBITION came out at 43.4%.
Regarding `Cc1cccc(C2(CNC(=O)c3ccnc(N(C)C)c3)CCOCC2)c1`, the INHIBITION worked out at 13.5%.
Consider `N#Cc1ccc(OC2CCN(C(=O)c3ccc(Br)o3)CC2)nc1`, for which the INHIBITION came to -0.532%.
As to `CSCCC(NC(=O)c1ccc2ccccc2n1)C(=O)N(C)C` (stereo unspecified), the INHIBITION is 60.8%.
In the case of `Cc1cnc(N2CCCn3c(nnc3Cn3cccn3)C2)nc1` it was 16.9%.
`CO[C@H]1CN(Cc2cccc(C#N)c2)[C@@H]2COC[C@H]12`: the INHIBITION is 34.1%.
Take `COCCN1Cc2ccccc2C2(CCN(S(C)(=O)=O)CC2)C1`: the INHIBITION is -21.1%.
Consider `O=C(Cc1cccs1)NCc1ccnc(C2CCCOC2)n1` (stereo unspecified), for which the INHIBITION turned out to be 53.8%.
Consider `Cn1ncc2c(NC3CCSC3)nc(-c3ccncc3)nc21` (stereo unspecified), for which the INHIBITION was found to be 61.6%.
`CNS(=O)(=O)c1cccc(C(C)NCc2ccc(C)o2)c1` (stereo unspecified): the INHIBITION is recorded as 35.4%.
Next, `Cn1cccc1C(=O)N1CCn2cc(CN3CCCC3)nc2C1`: 52%; `CN(Cc1cccc(-n2cccn2)c1)Cc1cccs1`: -29%.
Take `CN1Cc2ccccc2CC2(CCN(C(=O)N3CCOCC3)CC2)C1=O`: the INHIBITION is on record as 26.5%.
In the case of `COc1ccc(S(=O)(=O)NCc2cccnc2N(C)C)cc1` it was 21.5%; in that of `CC(C)[C@H](Nc1nc(C2CCCC2)nc2c1cnn2C)C(N)=O`, 28.5%.
In the case of `CC(C)(N)C(=O)N1CCCC1c1cncc(Oc2ccc(F)cc2)n1` (stereo unspecified) it was 31.1%.
On to `c1ccc2oc(CN3CCOC(Cn4cccn4)C3)nc2c1` (stereo unspecified), for which the INHIBITION was -51.5%.
As to `CNC(=O)CN1CCOCC2(C1)CN(C(=O)CC(C)C)CCO2` (stereo unspecified), the INHIBITION was -3.52%.
Next, `CCOc1cc(CN(C)Cc2ccccc2)ccc1OC(F)F`: 68.8%; `COCc1cc(N2CCN(C3CCCCC3)CC2)n2nccc2n1`: -9.29%; `CCC(=O)NCCc1cc2nc(-c3ccncc3)ccn2n1`: 21.4%.
Next, `CNc1nc(N2CCC3(CCCNC3=O)C2)nc2c1CCC2` (stereo unspecified): -7.17%; `Cn1ccnc1C1(O)CCN(C(=O)Cc2ccccc2)CC1`: 7.635%.
`CCC(Cn1ccc2[nH]c(=O)c(C#N)cc2c1=O)OC` (stereo unspecified): the INHIBITION stood at 3.82%.
As to `COCC(C)N1CCN(CCc2ccc3c(c2)CCO3)CC1` (stereo unspecified), the INHIBITION is listed as 51.9%.
For `COC(=O)C1CCN(C(=O)Cn2ccc(-c3ccccc3)n2)CC1`, the INHIBITION is -35%.
On to `COc1ccc(C(=O)N2CCCC(n3cc(C)cn3)C2)c(F)c1` (stereo unspecified), for which the INHIBITION is reported as 2.97%.
Turning to `COc1ncccc1CNC(=O)N1CCC(CNC(C)=O)CC1`, the INHIBITION was 0.266%.
Regarding `Cc1cnn(C2CN(CC(=O)NCCCc3ccccc3)C2)c1`, the INHIBITION came out at 56.6%.
On to `Cn1cc(CNCC2(N3CCCCC3)Cc3ccccc3C2)cn1`, for which the INHIBITION is given as 78.1%.
With `Cc1ccccc1C(=O)N1CCOCC1CN(C)C` (stereo unspecified), the INHIBITION is 1.06%.
Turning to `NC(=O)c1cc(C2CCCN(C(=O)CCc3ccccn3)C2)n[nH]1` (stereo unspecified), the INHIBITION was -19.9%.
Regarding `CCNc1nc2cn(-c3ccc(CC)cc3)c(=O)c-2c[nH]1`, the INHIBITION was found to be -14.245%.
For `CSc1ncc(C(=O)N2C[C@@H]3CC[C@H]2CN(c2ncccn2)C3)cn1`, the INHIBITION is listed as 14%.
Consider `c1coc(CN2CCC3(CC2)COC(COCC2CC2)C3)c1` (stereo unspecified), for which the INHIBITION is given as -28.2%.
Regarding `CCOc1ccc2[nH]c(=O)c(CN3CCCC3c3ccccn3)cc2c1` (stereo unspecified), the INHIBITION is reported as 32.7%.
In the case of `COCCNC(=O)c1cc2c(s1)CCN2S(C)(=O)=O` it was 6.55%; in that of `COc1cccc(CNC(=O)C(C)N2CC(n3nc(C)cc3C)C2)c1` (stereo unspecified), 39.8%; in that of `CCN(CC)CCNC(=O)c1cnc(-c2ccccc2)nc1`, -8.07%.
With `CC(C)(C)OC(=O)N1CCN(c2cccnc2)CC1C(=O)O` (stereo unspecified), the INHIBITION came to 20.2%.
Take `Cc1ccc(F)cc1S(=O)(=O)N1C[C@@H](C)[C@@](C)(O)C1`: the INHIBITION worked out at 43.6%.
In the case of `CC(C)(C(=O)NCC(=O)NC1CC1)c1ccccc1F` it was 19.4%; in that of `COc1ccccc1NC(=O)CC(C)NCc1scnc1C` (stereo unspecified), 25.6%.
In the case of `COc1ccc(N2CCN(C(=O)CCn3nnnc3C)CC2(C)C)cc1`, the INHIBITION was -34.8%.
`Cc1nc(-c2c(-c3ccccc3)ncn2CCCN2CCOCC2)c[nH]1`: the INHIBITION stood at 27.6%.
Take `CC(=O)N1CCC(NCc2cccnc2N(C)Cc2ccccc2)CC1`: the INHIBITION was 6.31%.
On to `CC(C)Oc1ncccc1CNC(=O)NC1CCOc2ccccc21` (stereo unspecified), for which the INHIBITION came to 42.9%.
For `COCCN(Cc1ccc(C)cc1)Cc1nccn1C`, the INHIBITION worked out at 43.4%.
`c1nc2c(c(C3CCOC3)n1)CCN(Cc1ccoc1)CC2` (stereo unspecified): the INHIBITION is reported as 12.1%.
On to `CN(C)C1CCN(c2cc(-c3ccccc3)nc3ccnn23)C1` (stereo unspecified), for which the INHIBITION worked out at 74.9%.
Regarding `COc1ccnc(N(C)Cc2csc(C)n2)n1`, the INHIBITION was -62.7%.
For `COc1ccc(Cl)cc1C(=O)N(C)Cc1cc(C)on1`, the INHIBITION is -4.16%.
Take `Cc1ccc(CN2C[C@H](NC(=O)c3nccn3C)[C@H]3OCCC[C@H]32)o1`: the INHIBITION is given as 75.6%.
Take `COc1ccc2c(c1)C(C(=O)NCCN1CCNC1=O)CC(=O)N2` (stereo unspecified): the INHIBITION amounted to 5.36%.
As to `O=C(CN1CCN(C(=O)c2sccc2C2CC2)CC1)NC1CC1`, the INHIBITION was 31.8%.
In the case of `O=C(Nc1ccccc1)N1C[C@@H]2C[C@H](C(=O)N3CCOCC3)[C@H](C1)O2` it was 55.4%; in that of `CN(Cc1ccccn1)C(=O)c1nn(C)c2c1CCN(CC1CC1)C2`, 48.2%; in that of `O=C1CC(c2ccc(C(F)(F)F)cc2)c2snc(C(=O)O)c2N1` (stereo unspecified), 42.4%.
In the case of `Nc1cc2c(nn1)CCN(C(=O)Cc1ccc3c(c1)CCCC3)C2`, the INHIBITION is given as 8.4%.
In the case of `c1cncc(-c2nnn3c2COCC(CNCC2CCOCC2)C3)c1` (stereo unspecified) it was 41.6%.
For the compound `CN(C)CCN1C(=O)CCC12CCN(Cc1cccs1)CC2`, the INHIBITION was 29.7%.
Regarding `CC(NC(=O)NCCNc1ccccn1)c1cccs1` (stereo unspecified), the INHIBITION was determined as 19.6%.
Take `CC1(C)CN(CCC(=O)NCc2cccc(Cl)c2)CC[C@]1(C)O`: the INHIBITION is 24.2%.
With `COc1ncccc1CNC(=O)C1CC(=O)N(C)C1` (stereo unspecified), the INHIBITION worked out at 10.6%.
In the case of `O=C([C@@H]1CC[C@@H]2[C@@H](CCN2Cc2cccs2)O1)N1CCCCO1`, the INHIBITION is listed as -75.3%.
Regarding `CCS(=O)(=O)CCN(C)C(=O)NC(C)c1ccc(C)s1` (stereo unspecified), the INHIBITION is recorded as 22.6%.
For the compound `CC(C)(C)n1ncc(NCC(O)c2ccccc2)c(Cl)c1=O` (stereo unspecified), the INHIBITION was found to be 77.7%.
With `Cc1ccc(CN2CCCC3(CCCN3S(C)(=O)=O)C2)s1` (stereo unspecified), the INHIBITION came out at 63.8%.
In the case of `CCC(=O)N1CCN(C(=O)Nc2cccc(N3CCOCC3)c2)CC1` it was 23.2%; in that of `CSCC(=O)N1C[C@@H]2CC[C@H]1CN(Cc1ccccc1)C2`, -79.7%.
